PLK1 PBD inh: blocks phosphopeptide binding to human PLK1 polo-box domain; Potency, µM, inactives show max response, negative = inhibition, hits mostly inhibitors; P53350; Plk1 PBD binding of FITC phosphopeptide, fluorescence polarization; 360,000 compounds, 2.8% hits; AID 720504; note: series mostly up to about 57 µM; % is set by controls: 0 for no effect and ±100 for the full control effect; nearly all actives have a fitted effect of over 65% in size
Target sequence (P53350 whole entry, looked up, the tested form may be a part): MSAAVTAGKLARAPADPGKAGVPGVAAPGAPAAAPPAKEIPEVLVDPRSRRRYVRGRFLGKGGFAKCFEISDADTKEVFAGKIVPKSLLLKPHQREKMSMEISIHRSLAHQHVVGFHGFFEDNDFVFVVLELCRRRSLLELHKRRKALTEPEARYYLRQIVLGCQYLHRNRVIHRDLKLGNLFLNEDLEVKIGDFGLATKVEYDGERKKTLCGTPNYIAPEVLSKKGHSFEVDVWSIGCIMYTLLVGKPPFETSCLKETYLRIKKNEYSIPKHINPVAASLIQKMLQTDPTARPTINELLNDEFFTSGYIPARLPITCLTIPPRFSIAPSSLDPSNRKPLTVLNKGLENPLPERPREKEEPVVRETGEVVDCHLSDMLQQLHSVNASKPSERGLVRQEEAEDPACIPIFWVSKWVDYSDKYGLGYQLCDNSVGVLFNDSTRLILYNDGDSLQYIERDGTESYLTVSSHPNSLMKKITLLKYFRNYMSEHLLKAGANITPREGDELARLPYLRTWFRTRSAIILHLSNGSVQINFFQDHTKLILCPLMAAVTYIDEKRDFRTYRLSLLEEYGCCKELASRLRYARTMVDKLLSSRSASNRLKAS
JMJD2A Tudor: JMJD2A Tudor domain (human) inhibition. Potency, µM (titrated, usually from 114 µM), for the others: at the highest dose activity change, negative = inhibition, hits mostly inhibitors. O75164. AlphaScreen JMJD2A-Tudor / H3K4me3 peptide binding. 390,000 compounds, 4.4% hits; note: % is set by controls: 0 for no effect and ±100 for the full control effect; nearly all actives have a fitted effect of over 50% in size
BAZ2B inh: inhibitors of human BAZ2B bromodomain; AlphaScreen BAZ2B-H3K14Ac peptide displacement; Q9UIF8; Potency, µM (doses to about 114 µM), without a hit: at the highest dose activity change, negative = inhibition, most hits filed as inhibitors; 360,000 compounds, 4.4% hits; note: % is set by controls: 0 for no effect and ±100 for the full control effect; nearly all actives have a fitted effect of over 60% in size
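In this displacement format the biotinylated H3(5-23) peptide acetylated at Lys14 serves as ligand at 50 nM, with BAZ2B at 50 nM in PBS pH 7.4 containing 0.01% Tween-20. Donor and acceptor beads are 10 ug/mL final.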
HP1b chromo inh: inhibitors of HP1-beta chromodomain binding to methylated histone tails | P83916 | AlphaScreen HP1-beta / biotin-H3K9me3 peptide binding | Potency, µM (titrated, usually from 114 µM), for the others: at the highest dose activity change, negative = inhibition, hits mostly inhibitors | 390,000 compounds, 0.56% hits | AID 540317; note: nearly all actives have a fitted effect of over 70% in size
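AlphaScreen: HP1-beta (50 nM) preformed 30 min with biotin-H3(1-18)K9me3 peptide (50 nM) in PBS pH 7.4, 0.01% Tween-20. Compound added for 30 min at RT, then streptavidin donor/nickel chelate acceptor beads (10 ug/mL) for 30 min.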
G9a block: G9a (human) methyltransferase inhibition; Potency, µM (top dose mostly 102 µM), inactives show at the highest dose activity, negative = inhibition, usual class: inhibitors; G9a H3K9 monomethylation, AlphaScreen, 2 h; 350,000 compounds, 8.8% hits; Q96KQ7; note: % is set by controls: 0 for no effect and ±100 for the full control effect; nearly all actives have a fitted effect of over 75% in size
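AlphaScreen detection with an anti-monomethyl H3K9 antibody quantified product after a 2 h room-temperature reaction containing 500 nM biotinylated H3K9 peptide, 20 µM SAM and 20 nM enzyme, which had been preincubated 15 min with compound.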
Sfp inh: Sfp phosphopantetheinyl transferase inhibition; 310,000 compounds, 3.5% hits; Q9F4F7; Potency, µM, inactives show largest response in the series, negative = inhibition, hits mostly inhibitors; Biochemical Sfp PPTase activity, qHTS;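 note: the enzyme is Sfp with the accession as filed and its product quenches rhodamine fluorescence; 0% = enzyme reaction without inhibitor and -100% = no enzyme wells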
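Compounds were incubated with enzyme (final 15 nM) for 15 min at room temperature before substrate addition started the reaction. Fluorescence at 525 nm excitation, 598 nm emission was recorded immediately and after 30 minutes.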
* marks the source's active call; other numbers are inactive results; ? = inconclusive; nt = no result shown; [ ] = dose if it differs, or a comment. Most compounds without a hit are left out; they make up all but 12% or so of the library. Calls come from the whole dose curve; as a rule, active = well fitted curve in the direction sought with a large enough effect; inconclusive = small, poorly fitted or top-dose-only effect, or another doubt; inactive = no such curve, though single readings can be large; an effect the other way counts as inactive or inconclusive. Potency is the fitted concentration of half-maximal effect.

SMILES	PLK1 PBD inh	JMJD2A Tudor	BAZ2B inh	HP1b chromo inh	G9a block	Sfp inh
Cc1ccc(SCC(=O)OCC(=O)N(CC(C)C)c2c(N)n(Cc3ccccc3)c(=O)[nH]c2=O)cc1C	-3%	-10%	-1%	-6%	-34%	nt
O=C(NC1CCCC1)c1ccc2nc[nH]c2c1	-2%	19%	0%	49%	1%[12.7 µM]	7%
COc1cc(C(=O)O)nc2ccc([N+](=O)[O-])cc12	-21%	-17%[11.4 µM]	50µM*	23%	18µM*	10µM*
C=CCSc1nc2ccccc2n1C(=O)/C=C/c1ccc(OC)c(OC)c1	-11%	0%	5%	9%	nt	28µM*
COc1ccc(-n2c(=O)c3c(c4cc(OC)ccc4n3C)n(C)c2=O)cc1	nt	-7%	-2%	32%	-2%[59 µM]	nt
CCN1CCN(c2ncnc3c2sc(=S)n3-c2ccccc2)CC1	-18%	-20%	3%	34%	50µM*	16%
CO/N=C(/C(=O)N[C@@H]1C(=O)N2C(C(=O)O)=C(CSc3nnnn3C)CS[C@H]12)c1csc(N)n1	nt	nt	nt	nt	-41%[12.7 µM]	-22%
COc1ccccc1/C=C\C=N\n1c(C2CCCCC2)n[nH]c1=S	?	-22%	?	?	-5%[0.0925 µM]	-25%
CCOc1cc(/C=N/Nc2nnc(C)n2N)ccc1O	-5%	-15%	?	18%	25µM*	56µM*
Cc1cc(=O)[nH]c2nnc(SCc3ccccc3F)n12	nt	-8%	-4%	20%	15%[59 µM]	nt
CC[C@]1(C(=O)OC)[C@H]2C(=O)N(Cc3ccccc3)C(=O)[C@H]2[C@H]2CN=C(SCC3CC3)N21	-6%	79µM*	nt	19%	nt	nt
Cc1ccc[n+](-c2nc([O-])sc2C=O)c1	13µM*	-23%[11.4 µM]	?	-15%	?	3%
CC(C)C[C@@H](CNCC(=O)[C@H](C)NC(=O)c1[nH]cnc1C(=O)N[C@@H](C)CN)NC(=O)c1nc[nH]c1C(=O)N[C@@H](C)C(=O)O	-9%	50µM*	nt	66%	nt	nt
Cc1cc(NC(=O)c2ccccc2)sc1C	?	-13%[11.4 µM]	?	14%	16µM*	50µM*
Cc1c(C(=O)c2ccccc2)c2ccccn2c1CCc1ccccn1	5%	-35%	71µM*	18%	40µM*	-48%
COCc1cc(C)nc(OCC(=O)N/N=C/c2ccc(O)cc2)c1C#N	0%	-10%	-5%	34%	8%	1%
Fc1ccc(CN2CCN(c3ncnc4scc(-c5ccc(F)cc5)c34)CC2)cc1	-4%	?	?	4%	-7%	-24%
CCc1cc2c(cc3c(=O)n(CC(=O)N4CCCCC4)ncn32)s1	nt	-2%	27%	58%	22%[59 µM]	nt
CC(OC(=O)c1cccs1)C(=O)NCc1ccco1 (stereo unspecified)	2%	-6%	14%	37%	-10%[59 µM]	11%
CCOc1ccccc1N1CCN(S(=O)(=O)c2cc(C)ccc2OC)CC1	5%	-13%	0%	18%	nt	0%
COc1ccc(NS(=O)(=O)c2ccc(C)c(C(=O)NCc3ccccc3CN3CCCC3)c2)cc1	-6%	nt	nt	nt	nt	nt
COc1ccccc1CN1CCCC2(CCN(C(=O)c3ccncc3)CC2)C1	nt	nt	nt	nt	4%[12.7 µM]	20%
CC[C@H](NC(C)C)[C@H](O)c1ccc(O)c(O)c1	nt	nt	nt	nt	-20%[12.7 µM]	-17%
COC(=O)[C@]12CCCCC=C1N(Cc1ccco1)C(=O)[C@H](CC(=O)N1CCC(c3ccccc3)CC1)C2	-1%	nt	nt	nt	nt	nt
Cc1nc(C)c(-c2csc(Nc3ccc(F)cc3)n2)s1	-20%	?	?	?	20µM*	-31%
SMILES	PLK1 PBD inh	JMJD2A Tudor	BAZ2B inh	HP1b chromo inh	G9a block	Sfp inh
O=[N+]([O-])/C(C(Cl)=C(Cl)Cl)=C(\Nc1ccc(F)cc1)n1cncn1	nt	nt	28µM*	nt	8.9µM*	-19%
CCOC(=O)c1[nH]c2ccccc2c1NC(=O)CC(C)C	-15%	-15%	-2%	34%	7%[12.7 µM]	15%
O=C1c2ccccc2-c2onc3c(NCCO)cc(NC4CCCCC4)c1c23	nt	7.9µM*	3.5µM*	?	2.2µM*	nt
CCN1C(=O)[C@H]2[C@H]3CN=C(SCC4CC4)N3[C@@](Cc3ccccc3)(C(=O)OC)[C@H]2C1=O	-18%	89µM*	nt	9%	nt	nt
c1nc(N2CCOCC2)c2cc(-c3ccoc3)ccc2n1	nt	nt	nt	nt	3%[0.501 µM]	0%
O=c1c(Cl)c(Cl)cnn1Cc1nnc(-c2ccc(Cl)cc2)o1	?	-13%	nt	35%	?	6%
CCOC(=O)c1c2c(n(-c3ccc(OC)cc3)c1C)C(=O)C(=O)c1ccccc1-2	?	18µM*	nt	?	nt	nt
COc1cc2cc(C(=O)O)[nH]c2c(OC)c1OC	-9%	-12%	?	29%	-12%[59 µM]	10%
Cc1[nH]n2c(=O)cc(-c3ccc(Cl)cc3)nc2c1-c1ccccc1	nt	?	32µM*	-4%	4%[59 µM]	nt
Cc1ccc(C)c(CSc2nnc(-c3ccccn3)n2N)c1	-26%	40µM*	nt	26%	-24%[59 µM]	12%
CN1CCN(CC(O)c2ccccc2)CC1 (stereo unspecified)	nt	nt	-4%	nt	27%	-1%
CCCc1cc(=O)[nH]c(SCC(=O)N(Cc2ccccc2)C(C)C)n1	-4%	3%	?	25%	1µM*	10%
CSc1cccc(NC(=O)C2C3C=CC4(O3)C2C(=O)N(CCCN2CCOCC2)C4C(=O)NC2CCCCC2)c1 (stereo unspecified)	-14%	-17%	-21%	-9%	45µM*	-5%
O=C(Cn1cnc([N+](=O)[O-])c1)NCc1ccc(F)cc1	-9%	4%	7%	19%	nt	-2%
COc1ccc(N2CCN(CC(O)COc3cc(C)ccc3C)CC2)cc1 (stereo unspecified)	0%	-33%	?	20%	8.9µM*	-10%
Nc1nc(-c2nn(Cc3ccccc3F)c3ncccc23)ncc1C1CC1	nt	nt	nt	nt	nt	15%
O=C(CCN1CCCCC1)Nn1c(=S)[nH]c2ccccc2c1=O	-14%	0.71µM*	?	16%	?	50µM*
O=C(N/N=C/c1ccc(-c2ccccc2[N+](=O)[O-])o1)[C@H]1C[C@@H]1c1ccccc1	-24%	?	?	-35%	8.9µM*	25µM*
COc1ccc(-n2cnnc2SCC(=O)Nc2ccccc2F)cc1	4%	-1%	3%	41%	-13%	13%

Compound activity deposited in PubChem BioAssay by National Center for Advancing Translational Sciences (NCATS).
